Here are results for two molecules from PubChem BioAssay (EPA / NIEHS).

What is called AC50 is the concentration giving half of the maximal activity seen.

SMILES strings stand for the structures. “And” between values parts separate entries of the source, which are not always exact repeats. Identical values can stand only once. Some compounds were tested as several samples or in several runs, with calls that do not always agree. The source made the active and inactive calls. How the source made its calls: active means hit-call score of the fitted dose curve at least 0.9, where 1 is the maximum; inactive means score below 0.9.

Read-out in one assay: CD69, CD69 (gene 969)
Briefly: BSK_IMphg_CD69: BioMAP Diversity Plus: IMphg Assay for CD69 Biomarker Activity (AID 2284257). Particulars: primary human endothelial cells with macrophages. On the procedure:
BSK_IMphg is a cell-based, multiplexed-readout assay that uses venular endothelial cells and macrophages, a human vascular primary cell, with measurements taken at 24 hours after chemical dosing in a microplate: 96-well plate.BSK_IMphg_CD69 is an assay component measured in the BSK_IMphg assay. It measures CD69 antibody related to regulation of gene expression using ELISA technology.Data from the assay component BSK_IMphg_CD69 was analyzed at the endpoint, BSK_IMphg_CD69, in the positive analysis fitting direction relative to DMSO as the negative control and baseline of activity. Using a type of binding reporter, gain or loss-of-signal activity can be used to understand protein changes. To generalize the intended target to other relatable targets, this assay endpoint is annotated to the 'cytokine' intended target family, where the subfamily is 'inflammatory factor'.
The levels of cell surface (or secreted, indicated by the prefix "s") biomarker endpoints were measured by ELISA. Overt cytotoxicity to cells in confluent adherent cultures (all systems other than the BT system) was assessed by measuring total protein levels using sulforhodamine B (SRB) staining in parallel cultures at the time of biomarker measurements, indicated as SRB endpoints. For proliferation assays for adherent cell types, individual cell types are cultured at sub-confluence and relative cell numbers quantified by SRB staining at time points optimized for each system (48 h: 3C and CASM3C systems; 72 h: BT and HDF3CGF systems; 96 h: SAg system). SRB was performed by staining cells with 0.1% SRB after fixation with 10% TCA and reading wells at 560 nm.Viability and proliferation of PBMC (T cells) was quantified by Alamar Blue reduction for the SAg and BT systems. […] Then, Alamar Blue (20 uL/well) (Invitrogen, Cat DAL1100) was added for 6 h, and the plates were read with a fluorescence microplate reader at 546/580 nm (excitation/emission). […] Plates were read after 6 h.

Read-out in assay [1]: Eotaxin 3, CCL26 (gene 10344)
The assay is described as follows: BSK_BF4T_Eotaxin3: BioMAP Diversity Plus: BF4T Assay for Eotaxin 3 Biomarker Activity (AID 2284258). Particulars: primary human bronchial epithelial cells with fibroblasts. On the procedure:
(§1) BSK_BF4T is a cell-based, multiplexed-readout assay that uses bronchial epithelial cells and dermal fibroblasts, a human vascular primary cell, with measurements taken at 24 hours after chemical dosing in a microplate: 96-well plate.BSK_BF4T_Eotaxin3 is an assay component measured in the BSK_BF4T assay. It measures Eotaxin-3 antibody related to regulation of gene expression using ELISA technology.Data from the assay component BSK_BF4T_Eotaxin3 was analyzed at the endpoint, BSK_BF4T_Eotaxin3, in the positive analysis fitting direction relative to DMSO as the negative control and baseline of activity. Using a type of binding reporter, gain or loss-of-signal activity can be used to understand protein changes. […]
(§2) The levels of cell surface (or secreted, indicated by the prefix "s") biomarker endpoints were measured by ELISA. Overt cytotoxicity to cells in confluent adherent cultures (all systems other than the BT system) was assessed by measuring total protein levels using sulforhodamine B (SRB) staining in parallel cultures at the time of biomarker measurements, indicated as SRB endpoints. For proliferation assays for adherent cell types, individual cell types are cultured at sub-confluence and relative cell numbers quantified by SRB staining at time points optimized for each system (48 h: 3C and CASM3C systems; 72 h: BT and HDF3CGF systems; 96 h: SAg system). […] Plates were read after 6 h.

Read-out in assay [2]: Monocyte Chemoattractant Protein-1 (MCP1), CCL2 (gene 6347)
Briefly: BSK_BF4T_MCP1: BioMAP Diversity Plus: BF4T Assay for Monocyte Chemoattractant Protein-1 (MCP1) Biomarker Activity (AID 2284259). As to conditions: primary human bronchial epithelial cells with fibroblasts. In a few lines:
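MCP-1 ELISA readout taken 24 h after dosing in the BF4T system (bronchial epithelial cells plus dermal fibroblasts). Parallel SRB total-protein staining flagged cytotoxicity; DMSO served as baseline, positive fitting direction.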

Read-out in assay [3]: Intercellular Adhesion Molecule 1 (ICAM1), ICAM1 (gene 3383)
The assay is described as follows: BSK_BF4T_ICAM1: BioMAP Diversity Plus: BF4T Assay for Intercellular Adhesion Molecule 1 (ICAM1) Biomarker Activity (AID 2284260). As to conditions: primary human bronchial epithelial cells with fibroblasts. The essentials:
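ICAM-1 levels measured by ELISA after 24 h chemical treatment of bronchial epithelial cell/dermal fibroblast co-cultures, read against DMSO baseline. Overt cytotoxicity checked in parallel cultures by sulforhodamine B staining.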

Read-out in a further assay: CD90, THY1 (gene 7070)
Briefly: BSK_BF4T_CD90: BioMAP Diversity Plus: BF4T Assay for CD90 Biomarker Activity (AID 2284262). As to conditions: primary human bronchial epithelial cells with fibroblasts. On the procedure: as §1, with “plate.BSK_BF4T_CD90” for “plate.BSK_BF4T_Eotaxin3”, “CD90” for “Eotaxin-3”, “BSK_BF4T_CD90” for “BSK_BF4T_Eotaxin3”, “BSK_BF4T_CD90,” for “BSK_BF4T_Eotaxin3,”
as §2

Read-out in assay [4]: Interleukin-8 (IL8), CXCL8 (gene 3576)
The assay is described as follows: BSK_BF4T_IL8: BioMAP Diversity Plus: BF4T Assay for Interleukin-8 (IL8) Biomarker Activity (AID 2284263). Particulars: primary human bronchial epithelial cells with fibroblasts. In a few lines:
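Human bronchial epithelial cells with dermal fibroblasts co-culture; IL-8 measured by ELISA 24 hours after dosing, fitted vs DMSO. Cytotoxicity tracked in parallel cultures by SRB total-protein staining.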

Read-out in assay [5]: Interleukin-1 alpha (IL1a), IL1A (gene 3552)
Briefly: BSK_BF4T_IL1a: BioMAP Diversity Plus: BF4T Assay for Interleukin-1 alpha (IL1a) Biomarker Activity (AID 2284264). Particulars: primary human bronchial epithelial cells with fibroblasts. The essentials: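 ELISA read-out of IL-1α from bronchial epithelial cell/dermal fibroblast co-cultures 24 h after compound addition. Increases scored against DMSO negative control. Cytotoxicity monitored by sulforhodamine B staining of parallel cultures.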

Read-out in a further assay: KRT18 (gene 3875)
Briefly: BSK_BF4T_Keratin818: BioMAP Diversity Plus: BF4T Assay for Keratin 818 Biomarker Activity (AID 2284266). Particulars: primary human bronchial epithelial cells with fibroblasts. The essentials:
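Keratin 8/18 levels quantified by ELISA after 24 h chemical treatment of bronchial epithelial cell/dermal fibroblast co-cultures, fitted in positive direction relative to DMSO. Parallel SRB staining tracks overt cytotoxicity.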

In the case of `O=C(O)C(F)(F)C(F)(F)C(F)(F)C(F)(F)C(=O)O`, the outcome with CD69, CD69 (gene 969) was “inactive”; in assay [1] it was “inactive”; in assay [2], “inactive”; in assay [3], “inactive”; with CD90, THY1 (gene 7070), “inactive”; in assay [4], “inactive”. Further, the result (in assay [5]; with KRT18 (gene 3875)) was inactive.

As to `C[N+](C)(C)CCCNS(=O)(=O)C(F)(F)C(F)(F)C(F)(F)C(F)(F)C(F)(F)C(F)(F)C(F)(F)C(F)(F)F`, the AC50 with CD69, CD69 (gene 969) is 8.01 µM (active); in assay [5] it was 30 µM (active); with KRT18 (gene 3875) it was 26.5 µM (active) and 5.95 µM (active). Further, the outcome is “inactive” with CD69, CD69 (gene 969); “inactive” in assay [1]; “inactive” in assay [2]; “inactive” in assay [3]; “inactive” with CD90, THY1 (gene 7070); “inactive” in assay [4]. In addition, the result in assay [5] was inactive.
